# Measurements reported in ChEMBL document CHEMBL4808148, “HDAC6 screening dataset using tau-based substrate in an enzymatic assay yields selective inhibitors and activators” (2021).
# About 150 (2.7%) of roughly 5,600 compounds showed an effect of 50% or more. The list comes from a sample in which strong results are over-represented; it also holds similar structures and randomly drawn compounds.
# What was measured:
# [1] = molecular target: T1, Protein deacetylase HDAC6 (Homo sapiens) (UniProt Q9UBN7); details: at 10 µM
# T1 sequence (whole entry): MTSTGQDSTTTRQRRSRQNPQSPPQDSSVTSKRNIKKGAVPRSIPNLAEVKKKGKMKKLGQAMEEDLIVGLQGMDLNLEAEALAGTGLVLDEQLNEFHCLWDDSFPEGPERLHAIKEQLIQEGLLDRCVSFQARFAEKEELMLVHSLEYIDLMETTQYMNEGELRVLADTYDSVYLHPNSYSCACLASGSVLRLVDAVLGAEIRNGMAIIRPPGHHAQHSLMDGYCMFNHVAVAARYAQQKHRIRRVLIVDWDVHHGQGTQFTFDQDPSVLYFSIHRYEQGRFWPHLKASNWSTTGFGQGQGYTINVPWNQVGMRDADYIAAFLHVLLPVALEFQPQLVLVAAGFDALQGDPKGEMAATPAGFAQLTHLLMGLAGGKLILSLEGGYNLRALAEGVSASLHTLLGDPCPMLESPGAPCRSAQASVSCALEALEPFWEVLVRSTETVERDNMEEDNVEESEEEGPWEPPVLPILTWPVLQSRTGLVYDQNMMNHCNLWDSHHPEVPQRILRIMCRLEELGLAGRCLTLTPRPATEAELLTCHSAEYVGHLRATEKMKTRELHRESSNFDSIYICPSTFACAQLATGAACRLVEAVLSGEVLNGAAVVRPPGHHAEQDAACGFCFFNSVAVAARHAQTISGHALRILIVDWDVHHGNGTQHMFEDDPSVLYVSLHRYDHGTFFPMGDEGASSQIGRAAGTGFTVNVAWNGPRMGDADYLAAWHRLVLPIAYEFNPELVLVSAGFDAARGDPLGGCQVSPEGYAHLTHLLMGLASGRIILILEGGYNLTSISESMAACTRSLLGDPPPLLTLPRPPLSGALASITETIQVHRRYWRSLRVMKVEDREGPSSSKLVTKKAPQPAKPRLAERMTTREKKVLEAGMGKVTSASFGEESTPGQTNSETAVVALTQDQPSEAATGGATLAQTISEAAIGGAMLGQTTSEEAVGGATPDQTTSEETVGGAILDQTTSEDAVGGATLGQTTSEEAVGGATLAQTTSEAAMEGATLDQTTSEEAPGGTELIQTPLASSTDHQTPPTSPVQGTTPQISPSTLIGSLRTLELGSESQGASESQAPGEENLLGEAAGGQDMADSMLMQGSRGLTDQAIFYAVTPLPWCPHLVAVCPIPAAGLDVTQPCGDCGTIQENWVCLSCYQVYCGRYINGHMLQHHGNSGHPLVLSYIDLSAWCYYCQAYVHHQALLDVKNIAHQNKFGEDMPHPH
# [2] = molecular target: Protein deacetylase HDAC6 (Homo sapiens) (UniProt Q9UBN7); details: at 10 µM; remark: listed apart in the source
Molecule,inhibition [1] [%],inhibition [2] [%]
CS(=O)(=O)c1ccc(Oc2cc(F)cc(C#N)c2)c2c1[C@H](O)C(F)(F)C2,-4.01,–
CCc1nc(C(N)=O)c(Nc2ccc(N3CCC(N4CCN(C)CC4)CC3)c(OC)c2)nc1NC1CCOCC1,0.8,–
Nc1n[nH]c2nnc(-c3c(-c4ccccc4)nn4ccccc34)cc12,1.45,–
O=C(CCCCCCC(=O)NO)NO,96.5,–
CC[C@]1(O)C[C@@H]2CN(CCc3c([nH]c4ccccc34)[C@@](C(=O)OC)(c3cc4c(cc3OC)N(C)[C@H]3[C@@](O)(C(N)=O)[C@H](O)[C@]5(CC)C=CCN6CC[C@]43[C@@H]65)C2)C1,-4.06,–
CCN(c1ccccc1)c1cc(NC)[n+](C)c(C)n1,-1.77,–
CCCCOc1ccc(C(=O)CCN2CCCCC2)cc1,-4.56,–
O=C(O)CCCCCCCCC(=O)O,0.43,–
O=C(COc1ccc(Cl)cc1)N1CCN(Cc2ccc3c(c2)OCO3)CC1,-0.58,–
CCCn1c(=O)c2[nH]c(-c3cnn(Cc4cccc(C(F)(F)F)c4)c3)nc2n(CC)c1=O,2.86,–
COc1cccc(OC)c1-c1cc(C(=O)NC2(C(=O)O)C3CC4CC(C3)CC2C4)nn1-c1ccnc2cc(Cl)ccc12 (stereo not given),0.43,–
O=C(NCc1ccc(F)cc1)N1CCN2C(=O)OC(c3ccccc3)(c3ccccc3)C2C1 (stereo not given),-3.2,–
CC1(C)OC[C@H](NC(=O)Nc2ccc(Br)cc2Br)[C@H](c2ccccc2)O1,-0.73,–
"CARBOPLATIN, CHEMBL1351",–,-2.28
COc1cc(C(C)=O)ccc1O,4.49,–
COc1cccc(NC(=O)/C=C/c2ccc(Cl)cc2)c1,91.8,–
O=c1c(-c2ccccc2)c1-c1ccccc1,10.5,–
C[C@H](NCc1ccc(OCc2cccc(F)c2)cc1)C(N)=O,88.8,–
CCN(CC)c1ccc(/C=N/NC(=O)c2ccc(O)cc2)cc1,49.5,–
COc1ccc(-c2nc(N3CCOCC3)c3sc(CN(C)c4ncc(C(=O)NO)cn4)cc3n2)cn1,97.1,–
CC(C)(C)C1CCc2c(sc(NC(=O)c3ccco3)c2C(=O)O)C1 (stereo not given),-1.94,–
COc1ccc(-c2cc(=O)c3c(O)cc(O)cc3o2)cc1O,52.3,–

Molecule,inhibition [1] [%],inhibition [2] [%]
"BIS(MALTOLATO)OXOVANADIUM(IV), CHEMBL286447",–,1.5
COc1ccc(COc2ccc(Cc3cnc(N)nc3N)cc2OC)cc1,58.8,–
Cc1cc(=O)oc2cc(O)ccc12,-0.81,–
Cc1ccc(S(=O)(=O)OCC(=O)Nc2ccc(C(=O)O)c(O)c2)cc1,-5.6,–
c1ccc(-c2n[nH]c3c2oc2ccccc23)cc1,70.2,–
Cc1nc2ccccc2c(-c2ccc3c4c(ccnc24)CCO3)c1[C@H](OC(C)(C)C)C(=O)O,-1.87,–
Cc1c(-c2ccc(-c3ccccc3F)cc2)nc2ccc(F)cc2c1C(=O)O,-2.53,–
CO[C@H]1/C=C/O[C@@]2(C)Oc3c(C)c(O)c4c(O)c(cc(O)c4c3C2=O)NC(=O)/C(C)=C\C=C\C(C)[C@H](O)[C@@H](C)[C@@H](O)[C@@H](C)[C@H](OC(C)=O)[C@@H]1C (stereo not given in full),1.34,–
Oc1ccc2c(c1)CC[C@H](c1ccccc1)[C@@H]2c1ccc(OCCN2CCCC2)cc1,-2.46,–
Cn1nnc(-c2ccc(-c3ccc(N4C[C@H](CO)OC4=O)cc3F)cn2)n1,86.8,–
N=C(N)c1cc2ccc(OC(=O)c3cccs3)cc2s1,98.3,–
Cc1cc(Cl)ccc1OCCCC(=O)NO,87.1,–
COCCOc1ccc(N2CCN(CCn3ncc4c3nc(N)n3nc(-c5ccco5)nc43)CC2)cc1,4.38,–
CCOC(=O)c1ccc(O)cc1,-0.21,–
O=C(NO)c1ccc2[nH]c(=O)c(CCCc3ccccc3)nc2c1,97.8,–
C=Cc1c(C)c2cc3nc(c(CC(=O)O)c4[nH]c(cc5nc(cc1[nH]2)C(C)=C5CC)c(C)c4C(=O)O)C(CCC(=O)O)C3C (stereo not given),8.5,–
NC(Cn1ccc(=O)n(Cc2ccccc2C(=O)O)c1=O)C(=O)O (stereo not given),-9.78,–
Cc1ccc2c(N3CCN(CCc4cccc(N5CCNC5=O)c4)CC3)cccc2n1,-3.2,–
COc1ccccc1N1CCN(CC(O)COc2cc(OC)c(OC)c(OC)c2)CC1 (stereo not given),-4.5,–
N#Cc1cccc(C(=O)Nc2cc(-c3ccccc3)nn2-c2ccccc2)c1,12.2,–
OC[C@H]1O[C@@H](c2ccc(F)c(Cc3cc4ccccc4s3)c2)[C@H](O)[C@@H](O)[C@@H]1O,-2.47,–
NC(=O)c1ccc([N+](=O)[O-])cc1Cl,3.17,–

Molecule,inhibition [1] [%],inhibition [2] [%]
COc1ccc2[nH]c(C(=O)c3ccccc3)cc2c1,73.2,–
CCCCCCOc1cc2c(cc1N(C)c1ncc(C(=O)O)cn1)C(C)(C)CCC2(C)C,0.82,–
CC1(C)Oc2ccc(C#N)cc2[C@H](N(Cc2ncc[nH]2)c2ccc(Cl)cc2)[C@H]1O,5.57,–
Cc1ccc(-c2[nH]nc3c2C(c2cccc(O)c2)N(c2ccc(C(=O)O)cc2)C3=O)cc1 (stereo not given),-3.95,–
Cc1ncc(CO)c(/C=N/NC(=O)c2ccncc2)c1O,-0.7,–
CC(C)=CCC[C@](C)(O)[C@H]1CC[C@]2(C)[C@@H]1[C@H](O)C[C@@H]1[C@@]3(C)CC[C@H](O)C(C)(C)[C@@H]3[C@@H](O)C[C@]12C,-3.01,–
O=C1c2ccccc2C(=O)C1c1ccccc1,0.29,–
CC(=O)Nc1ncc([N+](=O)[O-])s1,-3.88,–
COc1ccc(C2CC(c3ccccc3)=NN2c2ccc(S(N)(=O)=O)cc2)cc1 (stereo not given),-2.13,–
Cc1[nH]c(/C=C2\C(=O)Nc3ccccc32)c(C)c1CCC(=O)O,8.55,–
N#C/C(=C\c1ccc(O)c(O)c1)C(=O)NCCCc1ccccc1,17.5,–
"FLUPENTIXOL, CHEMBL6066864",–,14.4
c1ccc(Cn2c(N3CCNCC3)nc3ccccc32)cc1,-7.7,–
c1ccc2c(c1)-c1nc-2nc2[nH]c(nc3nc(nc4[nH]c(n1)c1ccccc41)-c1ccccc1-3)c1ccccc21,-0.22,–
CC1CCc2c(cc(Br)c(F)c2Br)N1C=O (stereo not given),3.01,–
CCOC(=O)[C@@]1(CCCCCCOc2ccc(Cl)cc2)CO1,-2.98,–
CCOC(=O)N1c2ccc(C(F)(F)F)cc2[C@@H](N(Cc2cc(C(F)(F)F)cc(C(F)(F)F)c2)C(=O)OC)C[C@H]1CC,-1.4,–
"ACRIFLAVINE HYDROCHLORIDE, CHEMBL5219995",–,7.54
COc1ccc(Cc2cnc(N)nc2N)cc1OC,-3.93,–
c1ccc(NCc2ccc(CNc3ccccn3)cc2)nc1,91.6,–
Cc1ccc(CCCO)c(NCc2ccc3nc(NCCCN4CCOCC4)n(Cc4nc(C)ccc4O)c3c2)c1,-5.63,–
